# FMDV inh = blocks foot and mouth disease virus; actives 1.2% (n = 410,000); FMDV antiviral cell-based qHTS; AID 1159524; Potency, µM (top dose mostly 57.9 µM), usual class: inhibitors; calls by dose curve; tested in HEK293T cells; further: read-out not given here; nearly all actives have a fitted effect of over 45% in size
# HCMV antiviral = inhibitors of human cytomegalovirus | HFF cells, HCMV-luciferase reporter, 72 h; hits give low values | activity change, negative = inhibition, % at 57.5 µM | actives 4.5% (n = 410,000); in the data active means activity change below about -60%; inconclusive means no clear call, values can overlap the other calls; inactive means above about -39%
#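 Cell-based, HFFs, 1000 cells/well, 16 h 37C; cpds in DMSO + HCMV-luc, MOI 1 PFU/cell; 72 h 37C; OneGlo luminescence after 5 min RT; norm. to buffer vs Salinomycin 10uM.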
# HCV inh = blocks hepatitis C virus | AID 651820 | Potency, µM (titrated, usually from 41.8 µM), most hits filed as inhibitors | Huh7.5.1 HCVcc-Cre infection, luciferase reporter, 44 h | actives 3.4% (n = 340,000); active means well fitted inhibition curve with a large enough effect; inconclusive means small, poorly fitted or top-dose-only effect, or another doubt; inactive means no such curve, though single readings can be large or run the other way
#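 Luciferase read-out (15 sec integration) after a 15 min room-temperature substrate step quantifies HCVcc-Cre infection. Cells, 1,000 per well, had compound added 4 h post-plating, then virus at ~0.5 moi, and were cultured 44 h.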
# VACV Venus inh = inhibitors of vaccinia virus (Venus reporter) | Vaccinia virus Venus reporter expression, fluorescence | actives 0.46% (n = 330,000) | Potency, µM (highest dose often 36.5 µM), usual class: inhibitors; calls by dose curve; tested in A549 cells; further: nearly all actives have a fitted effect of over 30% in size
# VACV mCherry inh = inhibitors of vaccinia virus infection (mCherry reporter signal). AID 720579. Potency, µM (top dose mostly 36.5 µM), usual class: inhibitors. actives 0.63% (n = 310,000). Vaccinia virus mCherry reporter infection, fluorescence; calls by dose curve; tested in A549 cells; further: nearly all actives have a fitted effect of over 35% in size
# A number is an active result; n = inactive; u = inconclusive; x = not tested or not shown; [ ] = dose if it differs, or a comment. Sampled rows, rich in hits. Any-hit rate of the full collection: about 7.3%.
SMILES,FMDV inh,HCMV antiviral,HCV inh,VACV Venus inh,VACV mCherry inh
Cc1ccc(CC(=O)NC2CCN(Cc3ccccc3)CC2)cc1,n,n,n,n,n
COc1ccc(-c2cc(=Nc3c(C)n(C)n(-c4ccccc4)c3=O)c3ccccc3o2)cc1,n,n,u,n,n
COC(=O)c1sc2nc(N3CCCCC3)c3c(c2c1N)CCCC3,n,n,13µM,u,n[1.46 µM]
Cn1c(=O)c2c(nc3n(-c4ccc(O)cc4)c(-c4ccc(Br)cc4)cn23)n(C)c1=O,n,u,x,n,n
O=C(Nc1ccc(Br)cc1F)C1CCN(c2nc3ccccc3[nH]2)CC1,n,n,x,n,n
Cc1ccc(Nc2c3c(nc4nncn24)CCC3)c(C)c1,n,n,x,n,n
CCN(CC)CCNC(=O)c1ccc(NC(=O)c2cn(-c3ccc(F)cc3)nc2-c2cccc(OC)c2)cc1,n,-66,u,n,n
CC(=O)N1CCN(c2ccc(NCc3ccc(Br)o3)cc2)CC1,n,-62,x,x,x
CCOC(=O)C1C(=O)N(C)C2(C)CC1c1ccccc1O2 (configuration not stated),n,n,n,n,n
CC1O[C@@H](OC2CC[C@@]3(C=O)C4CC[C@]5(C)C(C6=CC(=O)OC6)CC[C@@]5(O)C4CC[C@]3(O)C2)C(O)C(O)C1O (some centres not stated),n,x,x,0.045µM,25µM
CCCC(=O)N/C(N)=N/c1nc(C)c2cc(C)ccc2n1,n,n,6.31µM,u,2.24µM
CCn1c(=O)c2cc(C(=O)N(C)c3cc(C)ccc3C)sc2c2ccccc21,u,n,x,n,n
CCc1c(C)nc2ncnn2c1NCCc1ccc(OC)c(OC)c1,u,-72.7,u,x,x
CCOC(=O)c1c(C)oc2nc(C)nc(N3CCN(c4ccccc4)CC3)c12,28.2µM,u,x,n,n
COc1cc(-c2nnc(-c3cc(OC)c(OC)c(OC)c3)o2)cc(OC)c1OC,u,n,u,n,x
O=C(Cn1cnc2cc([N+](=O)[O-])ccc2c1=O)NCCc1ccc(Cl)cc1,n,n,14µM,n,n
CCc1ccc(NC(=O)CSC2=C(C#N)C(c3ccco3)C3=C(CCCC3=O)N2)cc1 (configuration not stated),n,n,u,n,n
CCn1cc(CN2CCCC(CO)(Cc3ccc(F)cc3)C2)c2ccccc21 (configuration not stated),n,-64,n,n,u
Cc1sc2c(c1C)c(=O)n(-c1ccccc1)c(=O)n2CC(=O)c1ccc(Cl)cc1,n,n,x,n,n
O=C(Cc1ccccc1)NC1CCN(Cc2ccccc2)CC1,n,-62,n,n,n
O=C(Oc1ccccc1N1C(=O)C2CCCCC2C1=O)c1ccc(Cl)cc1 (configuration not stated),n,-108,n,x,x
Cc1ccc(C)c(C(=O)CN2C(=O)c3ccccc3S2(=O)=O)c1,n,n,n,n,n
COc1ccc(CCN2C(=O)CCC2(C)c2nnnn2-c2ccc3c(c2)OCCO3)cc1OC (configuration not stated),n,-83,x,n,n
CCOc1ccc(OCC)c(NC(=O)C(NS(=O)(=O)c2ccc(Br)s2)c2ccccc2)c1 (configuration not stated),n,n,x,n,n
O=C(CCCl)Nc1cc(SCCO)cc([N+](=O)[O-])c1,n,n,x,n,n
SMILES,FMDV inh,HCMV antiviral,HCV inh,VACV Venus inh,VACV mCherry inh
CC(C)(C)c1ccc(-c2cn(-c3ccc(Br)cc3)c3[n+]2CCCS3)cc1,u,-97.6,u,n,n
COc1ccc(-c2nc3cc(C)ccn3c2NC(=O)c2cccc(F)c2)cc1,n,n,x,n,n
NC1CCN(c2cccc(Cl)n2)CC1,n,x,x,x,x
Cn1c(=O)[nH]c2cc(-c3noc(-c4ccc(F)cc4)n3)ccc21,n,n,x,n,n
O=C(NCc1cccnc1)/C(=C\c1ccc(-c2ccc(Br)cc2)o1)S(=O)(=O)c1ccccc1,3.2µM,-103,11µM,10µM,u
Cc1cccc(Nc2cc3[nH]c(-c4ccccc4)cc3cn2)c1,x,n,x,x,x
C=CCCC(=O)Nc1nc(C)c(-c2csc(Nc3cccc(OC)c3)n2)s1,n,n,6.31µM,u,u
Cc1cccn2c(=O)c3cc(C(N)=S)c(=N)n(CCCOC(C)C)c3nc12,n,u,11µM,n,n

# From PubChem
